# The entries come from a sample that favours hits as a whole.
# Sfp PPTase inh = qHTS Assay for Inhibitors of Bacillus subtilis Sfp phosphopantetheinyl transferase (PPTase) | actives 3.5% (n = 310,000) | 4'-phosphopantetheinyl transferase ffp (Bacillus subtilis), Q9F4F7 | Biochemical Sfp PPTase activity, qHTS | Potency, µM, for the others: largest response in the series, negative = inhibition, usual class: inhibitors;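 note: the enzyme is Sfp with the accession as filed and its product quenches rhodamine fluorescence; 0% = enzyme reaction without inhibitor and -100% = no enzyme wells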
#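 Sfp 15 nM + cpd, 15 min RT; start w/ rhodamine-CoA 5 uM, BHQ-2-YbbR 12.5 uM (final); 50 mM Hepes pH 7.6, 10 mM MgCl2, 0.01% NP-40, 0.01% BSA; read 525/598 nm at 0 and 30 min.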
# ALOX12 inh = Primary qHTS assay for inhibitors of human arachidonate 12S-lipoxygenase (ALOX12): Round 2. purified 12hLO, xylenol orange hydroperoxide absorbance. Potency, µM (top dose mostly 108 µM), inactives show at the top dose activity change, negative = inhibition, hits mostly inhibitors. actives 1.1% (n = 580,000). AID 1671190, 2021; note: % is set by controls: 0 for no effect and ±100 for the full control effect
# Target sequence (P18054 whole entry, looked up): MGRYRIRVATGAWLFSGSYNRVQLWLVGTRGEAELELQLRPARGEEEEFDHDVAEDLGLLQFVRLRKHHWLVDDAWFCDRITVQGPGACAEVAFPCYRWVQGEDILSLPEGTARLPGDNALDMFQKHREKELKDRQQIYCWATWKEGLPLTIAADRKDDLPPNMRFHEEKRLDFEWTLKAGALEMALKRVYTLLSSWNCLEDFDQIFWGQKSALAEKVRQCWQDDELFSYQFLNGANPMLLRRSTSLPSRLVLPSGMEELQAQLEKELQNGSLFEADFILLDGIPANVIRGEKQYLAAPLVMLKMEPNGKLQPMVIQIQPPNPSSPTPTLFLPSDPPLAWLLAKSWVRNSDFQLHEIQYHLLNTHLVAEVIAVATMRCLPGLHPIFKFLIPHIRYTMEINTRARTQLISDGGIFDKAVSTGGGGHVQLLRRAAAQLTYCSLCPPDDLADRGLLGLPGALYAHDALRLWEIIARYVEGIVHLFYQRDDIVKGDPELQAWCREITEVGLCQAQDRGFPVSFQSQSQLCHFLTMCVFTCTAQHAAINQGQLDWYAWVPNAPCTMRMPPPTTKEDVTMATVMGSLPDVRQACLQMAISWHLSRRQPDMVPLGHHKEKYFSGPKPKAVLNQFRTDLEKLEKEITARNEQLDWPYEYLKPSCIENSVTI
#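 Purified human 12hLO (150 nM final) in 25 mM Hepes, 0.01% Triton X-100, pH 7.0 was preincubated 15 min at room temperature with compound. Then 40 uM arachidonic acid was added, 30 min. Hydroperoxide was read by Fe-XO absorbance ratio 573/405 nm.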
# G9a block = qHTS Assay for Inhibitors of Histone Lysine Methyltransferase G9a; Potency, µM (doses to about 102 µM), inactives show at the highest dose activity, negative = inhibition, most hits filed as inhibitors; AID 504332, 2011; G9a H3K9 monomethylation, AlphaScreen, 2 h; actives 8.8% (n = 350,000); Histone-lysine N-methyltransferase EHMT2 (Homo sapiens), Q96KQ7; note: % is set by controls: 0 for no effect and ±100 for the full control effect; nearly all actives have a fitted effect of over 75% in size
#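 Using a bead-based AlphaScreen, monomethylated H3K9 product from 2 h room-temperature reactions (G9a 20 nM, peptide 500 nM, SAM 20 uM) was detected with 0.5 ug/mL rabbit anti-H3K9me1 antibody.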
# VDR inhibitor = Inhibitors of the vitamin D receptor (VDR): qHTS | Vitamin D3 receptor (Homo sapiens), P11473 | VDR-SRC2-3 peptide fluorescence polarization, 2 h | Potency, µM, without a hit: max response, negative = inhibition, actives largely listed as inhibitors | actives 0.93% (n = 400,000) | AID 504847, 2011; note: % is set by controls: 0 for no effect and ±100 for the full control effect
#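 Two reagent solutions held at 4 deg C in the dark were dispensed, compounds pinned at 23 nl, and the mixture incubated 2 h at room temperature. Read-out: fluorescence polarization of VDR–SRC2-3 peptide binding.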
# Glioma ERSR ind = qHTS for Inducers of the Endoplasmic Reticulum Stress Response (ERSR) in Human Glioma: qHTS. U87-MG GRP78 promoter luciferase reporter, 16 h. Potency, µM, for the others: at the top dose activation, actives largely listed as activators. actives 0.02% (n = 420,000). AID 602332, 2012; note: series mostly up to about 76 µM; % of control where 0% means no effect; nearly all actives have a fitted effect of over 35% in size
#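 Stably transfected U87-MG human glioma cells carrying a GRP78-based luminescent sensor were seeded at 1000 cells/well, pin-dosed with compounds and incubated 16 h. Luciferase reagent was then added, and end-point luminescence was read after 10 min at room temperature.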
# * = called active by the depositor; i = inactive; ? = inconclusive; . = no result shown; ! = not confirmed by another sample; [ ] = remark or other dose. Calls come from the whole dose curve; as a rule, active = well fitted curve in the direction sought with a large enough effect; inconclusive = small, poorly fitted or top-dose-only effect, or another doubt; inactive = no such curve, though single readings can be large; an effect the other way counts as inactive or inconclusive. Potency is the fitted concentration of half-maximal effect.
SMILES,Sfp PPTase inh,ALOX12 inh,G9a block,VDR inhibitor,Glioma ERSR ind
COc1ccc(Cc2nn3c(Cn4nnc5ccccc54)nnc3s2)cc1,15.8µM*,3.6%,1.58µM*,?,-1.1%
CC(C)CC(NC(=O)c1ccn(C)c(=O)c1)c1ccccc1 (centres undefined),.,-39.3%,.,.,.
CCOc1ccc(N(C)C(CNS(=O)(=O)c2ccccc2)c2ccccc2)cc1 (centres undefined),.,-25.5%,11.2µM*,24.7%,.
Cn1c(=O)c2c(nc(SCC(=O)O)n2Cc2cccc(C(F)(F)F)c2)n(C)c1=O,6.4%,-6.5%,14.1µM*,-3.4%,-3.7%
Cc1ccc(S(=O)(=O)Nc2ccc3c(c2)CN(CCc2ccc(F)cc2)C(=O)C(C)O3)cc1F (centres undefined),.,28.2µM*,.,.,.
C(#Cc1ccccc1)CN1CCCC1,.,-12.9%,.,.,.
Cc1cc(C)cc(OCC(=O)NNC(=S)NC(=O)C2CC2)c1,24.5%,0.0%,20µM*,-0.2%,9.1%
O=S(=O)(c1ccc(S(=O)(=O)N2CCC3(CC2)OCCO3)cc1)N1CCCC1,34.9%,-8.3%,5.8%,1.6%,-4.8%
CSc1cccc(NC(=O)C2C3C=CC4(O3)C2C(=O)N(CCN2CCOCC2)C4C(=O)NC2CCCCC2)c1 (centres undefined),13.3%,-12.5%,50.1µM*,-13.2%,-1.6%
COc1ccc(N2CC(C)Cn3c2nc2c3c(=O)n(Cc3ccc(C)cc3)c(=O)n2C)c(OC)c1 (centres undefined),-14.0%,?,35.5µM*,-2.3%,-1.6%
CN1CCC(N(C)CCN(C)C(=O)Nc2ccc(C(F)(F)F)cc2)CC1,.,-4.5%,.,.,.
CCCn1nnnc1NC(=O)c1ccc(C)cc1Cl,-2.0%,-0.9%,22.4µM*,8.8%,2.6%
COCCn1nnnc1C(c1cc2cc(C)ccc2[nH]c1=O)N1CCN(C2CCCCC2)CC1 (centres undefined),-3.5%,1.2%,-26.7%[0.0925 µM],-1.4%,9.7%
COc1ccc(Nc2nnc(SC(C(=O)Nc3ccc(OC)c(Cl)c3)c3ccccc3)s2)cc1 (centres undefined),-2.9%,-5.1%,20µM*,-10.7%,6.0%
COc1cc(-c2cc(C(=O)Nc3cc(S(=O)(=O)N4CCOCC4)ccc3C)c3ccccc3n2)cc(OC)c1OC,.,.,?,-16.2%,-2.3%
COC(=O)Nc1nc2c(s1)CCCC2,-11.8%,1.0%,21.4%[59 µM],-10.0%,3.8%
Cc1ccc(-c2cnc(CCC(=O)Nc3ccc(F)cc3)o2)cc1C,.,1.0%,.,.,.
CC(C)C(c1nnnn1Cc1cccs1)N1CCN(C(=O)c2ccco2)CC1 (centres undefined),17.8µM*,?,.,-9.1%,-6.7%
Fc1ccc(Br)cc1C1C=C(c2cccnc2)Nc2ncnn21 (centres undefined),8.5%,.,44.7µM*,-15.9%,-1.7%
COc1ccc(-n2cc(-c3ccccc3)c3c(N4CCN(CCO)CC4)ncnc32)cc1,?,?,50.1µM*,-6.5%,1.4%
CC(C)N1CCC(NC(=S)Nc2ccccc2C(F)(F)F)CC1,.,-42.7%,.,.,.
COc1ccc(NC2CCCN(C(=O)c3ccc(C(C)=O)cc3)C2)cc1 (centres undefined),18.6%,i,-10.1%,-11.7%,-0.1%
CCOC(=O)CNC(=O)c1cc(-c2ccc(Cl)cc2)nc2ccccc12,.,-2.1%,.,.,.
Cc1ccc2cccnc2c1NC(=S)NC(=O)c1ccccc1,17.8µM*,?,?,?,-1.9%
Cc1ccc(C(=O)Nc2nc3ccc(S(=O)(=O)N(C)C)cc3s2)cc1C,.,-36.4%,.,.,.
SMILES,Sfp PPTase inh,ALOX12 inh,G9a block,VDR inhibitor,Glioma ERSR ind
O=C(CN1CCN(C(=O)c2nn(-c3ccccc3)c(=O)c3ccccc23)CC1)N1CCOCC1,.,-22.7%,.,.,.
COC(=O)c1ccccc1N/C=C1\CCc2c(c(C)nn2-c2ccccn2)C1=O,44.7µM*,224.7%,?,12.3%,-1.9%
CC(C)c1ccc(CN2CCc3ncc(C(=O)NCCN4CCNC4=O)n3CC2)cc1,.,-15.7%[176 µM],.,.,.
Cc1nn(Cc2cccc(Cl)c2)c(C)c1NS(=O)(=O)c1c(C)nn(C(F)F)c1C,.,3.5%,.,.,.
Cn1c(=O)[nH]c(=O)c2c1nc(SCC(=O)O)n2CCCc1ccccc1,5.6%,?,2.4%[2.33 µM],-8.9%,-2.1%
CCn1c2ccccc2c2cc(CN3CCN(Cc4ccc(OC)c(OC)c4)CC3)ccc21,.,?,?,6.9%,-4.2%
O=C(NCc1ccccc1S(=O)(=O)N1CCOCC1)c1ccc(OC(F)F)cc1,.,1.2%,.,.,.
COc1ccc(/C(O)=C2/C(=O)C(=O)N(CC3CCCO3)C2c2cccc(O)c2)cc1 (centres undefined),11.0%,-23.7%,?,7.2%,-3.1%
COc1cccc(C(=O)CSc2nnc(-c3ccco3)n2CC2CCCO2)c1 (centres undefined),8.6%,110.0%[57.4 µM],-33.5%[12.7 µM],-11.1%,-4.8%
Cc1nc2ccc(NC(=O)/C=C/C(=O)O)cc2nc1C,-29.0%,?,-31.0%,-21.2%,8.0%
S=C(Nc1ccc(Cl)cc1)Nc1ccc2c(c1)OCCO2,4.4%,?,.,-9.6%,7.5%
CCC(CC)c1nnc(NC(=O)COc2ccc3c(c2)OCO3)s1,25.1µM*,?,8.91µM*,79.4µM*,3.9%
COC(=O)c1ccc(CSC2=NC[C@@H]3[C@@H]4C(=O)N(Cc5ccccc5)C(=O)[C@@H]4[C@](C)(C(=O)OC)N23)cc1,.,-23.1%,.,14.6%,-1.7%
CCCCCCSc1nnc(-c2cnn(-c3ccccc3)c2-n2cccc2)n1C,-12.8%,?,39.8µM*,-28.8%,11.6%
O=C(O)C1CC=C(Cl)CC1C(=O)NCC1OCCc2ccccc21 (centres undefined),25.5%,-5.0%,-5.0%[59 µM],11.6%,-6.2%
CCOc1ccccc1Nc1sc(C(=O)c2ccccc2)c(N)c1C(=O)NCCc1ccccc1,.,-3.8%,?,-0.3%,-0.5%
CC(C)(C)c1cn(-c2ccc(F)cc2)c(=S)[nH]1,?,-19.0%,1.41µM*,7.4%,-1.1%
Cc1ccn2c(Nc3ccc4c(c3)OCCO4)c(-c3ccc(Cl)s3)nc2c1,.,?,?,-6.4%,1.8%
CCCN(c1ccc(C(C)C)cc1)S(=O)(=O)c1ccc2c(c1)oc(=O)n2CC(=O)OCC,.,-8.8%,-6.2%[59 µM],2.1%,20µM*
CCCOC(=O)Nc1nc2ccccc2o1,8.9%,0.0%,50.1µM*,0.1%,-7.4%
O=C(CCCCn1cnc2c(=S)nc[nH]c21)Nc1ccc(C(=O)O)cc1,.,-20.8%,.,8.2%,-3.6%
COc1ccc(C2/C=C\CN(CC(C)C)CC(=O)N2Cc2cccc(F)c2)cc1 (centres undefined),?,?,31.6µM*,?,-2.6%
CCOC(=O)c1ccc(C(=O)NNC(=O)C2C3C=CC(C3)C2C(=O)O)cc1 (centres undefined),50.1µM*,-2.1%,-5.3%[0.501 µM],-23.4%,1.3%
CN(C)c1ccc(NC(=O)Cn2nnc3sc4c(c3c2=O)CCC(C(C)(C)C)C4)cc1 (centres undefined),.,?,4.47µM*,5.6%,.
CCN1CCN(c2ccc(S(=O)(=O)N3CCCCC3)cc2NC(=O)c2cccc(F)c2)CC1,.,10.3%,?,7.3%,0.1%
c1cncc(-c2cc(NCc3cccs3)ncn2)c1,-25.6%,39.8µM*,1.9%[0.501 µM],-4.6%,-2.5%
CC1(C)C2CC=C(/C=N/NC(N)=O)C1C2 (centres undefined),.,-5.6%,.,.,.
O=C(Nc1ccc(-n2nncc2-c2ccco2)cc1)c1ccc(F)cc1,2.4%,-12.6%,50.1µM*,7.9%,0.4%
c1ccc(C(c2nnnn2Cc2cccs2)N2CCN(C3CCCC3)CC2)cc1 (centres undefined),-5.5%,0.0%,44.7µM*,-2.0%,-9.4%
O=c1c2c3c(sc2nc2n1CCCCC2)CCCCC3,-11.1%,.,-33.2%[59 µM],.,.
